Data as given in ChEMBL document CHEMBL2218924, “A broad activity screen in support of a chemogenomic map for kinase signalling research and drug discovery” (Biochem J, 2013).

Experiments:
[1] = molecular target: Ephrin type-A receptor 5 (Homo sapiens) (UniProt P54756); details: at 1 µM
[2] = molecular target: Ephrin type-A receptor 5 (Homo sapiens) (UniProt P54756); details: at 10 µM
[3] = molecular target: T1, Ephrin type-B receptor 1 (Homo sapiens) (UniProt P54762); details: at 1 µM
T1 sequence (whole entry): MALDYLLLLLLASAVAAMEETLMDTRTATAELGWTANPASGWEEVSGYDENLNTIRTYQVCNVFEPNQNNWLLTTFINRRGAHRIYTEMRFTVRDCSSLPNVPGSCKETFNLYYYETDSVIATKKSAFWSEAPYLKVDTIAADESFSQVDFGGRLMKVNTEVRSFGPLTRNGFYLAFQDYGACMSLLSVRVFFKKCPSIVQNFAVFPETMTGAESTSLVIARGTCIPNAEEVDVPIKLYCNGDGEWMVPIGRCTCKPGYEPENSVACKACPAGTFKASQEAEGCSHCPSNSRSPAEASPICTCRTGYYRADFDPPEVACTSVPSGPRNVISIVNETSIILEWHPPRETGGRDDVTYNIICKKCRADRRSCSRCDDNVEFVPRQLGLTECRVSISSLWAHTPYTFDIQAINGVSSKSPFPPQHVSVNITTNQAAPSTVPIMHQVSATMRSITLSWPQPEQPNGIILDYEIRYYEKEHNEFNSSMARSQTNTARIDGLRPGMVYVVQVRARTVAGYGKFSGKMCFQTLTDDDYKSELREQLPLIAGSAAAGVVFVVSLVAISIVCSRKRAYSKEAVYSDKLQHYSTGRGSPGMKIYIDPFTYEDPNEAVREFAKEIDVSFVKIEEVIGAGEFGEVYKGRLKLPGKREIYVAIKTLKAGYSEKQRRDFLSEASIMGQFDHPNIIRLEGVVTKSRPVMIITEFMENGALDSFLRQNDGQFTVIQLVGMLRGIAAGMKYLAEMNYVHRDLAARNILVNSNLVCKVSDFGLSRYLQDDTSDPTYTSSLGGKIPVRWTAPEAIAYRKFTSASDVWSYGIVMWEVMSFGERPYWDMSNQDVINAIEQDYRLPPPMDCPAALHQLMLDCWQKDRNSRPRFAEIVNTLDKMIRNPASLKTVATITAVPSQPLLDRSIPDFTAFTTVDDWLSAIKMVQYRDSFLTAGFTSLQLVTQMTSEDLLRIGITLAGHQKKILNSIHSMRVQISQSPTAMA

[4] = molecular target: T2, Ephrin type-B receptor 3 (Homo sapiens) (UniProt P54753); details: at 1 µM
T2 sequence (whole entry): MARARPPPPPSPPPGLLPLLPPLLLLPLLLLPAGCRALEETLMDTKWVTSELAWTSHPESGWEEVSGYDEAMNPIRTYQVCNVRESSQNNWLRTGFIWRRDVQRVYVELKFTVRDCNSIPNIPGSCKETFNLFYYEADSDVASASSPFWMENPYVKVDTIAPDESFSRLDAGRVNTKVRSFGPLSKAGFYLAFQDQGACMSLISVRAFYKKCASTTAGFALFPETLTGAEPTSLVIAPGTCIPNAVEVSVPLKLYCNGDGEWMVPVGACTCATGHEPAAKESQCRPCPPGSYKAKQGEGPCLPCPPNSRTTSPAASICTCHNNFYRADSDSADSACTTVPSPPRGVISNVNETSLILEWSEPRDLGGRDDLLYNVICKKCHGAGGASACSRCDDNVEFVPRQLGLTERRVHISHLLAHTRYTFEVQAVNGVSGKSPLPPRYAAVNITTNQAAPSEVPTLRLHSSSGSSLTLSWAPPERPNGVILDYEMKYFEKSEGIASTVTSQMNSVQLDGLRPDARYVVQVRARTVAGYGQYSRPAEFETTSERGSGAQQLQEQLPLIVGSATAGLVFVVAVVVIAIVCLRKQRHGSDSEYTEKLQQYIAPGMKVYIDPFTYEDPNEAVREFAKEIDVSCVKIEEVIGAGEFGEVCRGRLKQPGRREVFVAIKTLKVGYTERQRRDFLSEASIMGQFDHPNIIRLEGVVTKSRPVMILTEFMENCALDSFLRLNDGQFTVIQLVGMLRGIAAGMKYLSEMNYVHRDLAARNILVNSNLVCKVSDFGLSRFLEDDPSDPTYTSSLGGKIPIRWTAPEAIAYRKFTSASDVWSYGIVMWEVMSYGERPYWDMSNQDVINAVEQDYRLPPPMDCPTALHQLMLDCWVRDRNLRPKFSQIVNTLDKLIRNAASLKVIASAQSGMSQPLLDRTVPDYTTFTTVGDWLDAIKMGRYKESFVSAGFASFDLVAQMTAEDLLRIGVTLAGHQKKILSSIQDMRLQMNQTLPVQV

[5] = molecular target: T2, Ephrin type-B receptor 3 (Homo sapiens); details: at 10 µM
[6] = molecular target: Focal adhesion kinase 1 (Homo sapiens) (UniProt Q05397); details: at 1 µM
[7] = molecular target: T3, Ephrin type-B receptor 2 (Homo sapiens) (UniProt P29323); details: at 1 µM
T3 sequence (whole entry): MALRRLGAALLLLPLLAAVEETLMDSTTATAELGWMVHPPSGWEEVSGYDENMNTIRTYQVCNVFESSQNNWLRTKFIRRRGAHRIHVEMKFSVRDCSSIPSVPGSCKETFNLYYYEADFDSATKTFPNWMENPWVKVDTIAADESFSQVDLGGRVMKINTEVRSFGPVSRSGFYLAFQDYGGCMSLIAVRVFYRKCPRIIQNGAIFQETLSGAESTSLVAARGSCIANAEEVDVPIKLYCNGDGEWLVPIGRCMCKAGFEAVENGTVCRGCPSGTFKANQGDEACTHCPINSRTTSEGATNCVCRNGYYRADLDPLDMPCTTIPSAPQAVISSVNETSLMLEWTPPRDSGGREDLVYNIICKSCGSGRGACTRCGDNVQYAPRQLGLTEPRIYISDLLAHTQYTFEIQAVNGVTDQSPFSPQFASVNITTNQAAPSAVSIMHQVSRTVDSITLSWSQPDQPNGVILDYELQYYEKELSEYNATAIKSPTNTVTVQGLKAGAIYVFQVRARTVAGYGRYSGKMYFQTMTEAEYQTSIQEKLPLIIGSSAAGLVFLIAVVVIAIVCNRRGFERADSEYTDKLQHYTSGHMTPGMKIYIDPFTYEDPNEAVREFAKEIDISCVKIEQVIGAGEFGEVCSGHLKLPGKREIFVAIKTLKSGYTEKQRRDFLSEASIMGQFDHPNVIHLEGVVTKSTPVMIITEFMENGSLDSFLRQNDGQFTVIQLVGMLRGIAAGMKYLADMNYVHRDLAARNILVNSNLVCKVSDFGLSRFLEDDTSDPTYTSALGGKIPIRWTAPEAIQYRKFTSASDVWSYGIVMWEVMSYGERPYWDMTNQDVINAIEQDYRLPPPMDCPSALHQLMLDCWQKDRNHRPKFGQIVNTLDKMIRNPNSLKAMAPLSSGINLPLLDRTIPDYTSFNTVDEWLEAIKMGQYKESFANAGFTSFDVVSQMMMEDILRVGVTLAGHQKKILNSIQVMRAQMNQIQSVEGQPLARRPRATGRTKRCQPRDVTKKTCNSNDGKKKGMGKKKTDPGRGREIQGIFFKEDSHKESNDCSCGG

[8] = molecular target: T3, Ephrin type-B receptor 2 (Homo sapiens); details: at 10 µM
[9] = molecular target: T4, Ephrin type-B receptor 4 (Homo sapiens) (UniProt P54760); details: at 1 µM
T4 sequence (whole entry): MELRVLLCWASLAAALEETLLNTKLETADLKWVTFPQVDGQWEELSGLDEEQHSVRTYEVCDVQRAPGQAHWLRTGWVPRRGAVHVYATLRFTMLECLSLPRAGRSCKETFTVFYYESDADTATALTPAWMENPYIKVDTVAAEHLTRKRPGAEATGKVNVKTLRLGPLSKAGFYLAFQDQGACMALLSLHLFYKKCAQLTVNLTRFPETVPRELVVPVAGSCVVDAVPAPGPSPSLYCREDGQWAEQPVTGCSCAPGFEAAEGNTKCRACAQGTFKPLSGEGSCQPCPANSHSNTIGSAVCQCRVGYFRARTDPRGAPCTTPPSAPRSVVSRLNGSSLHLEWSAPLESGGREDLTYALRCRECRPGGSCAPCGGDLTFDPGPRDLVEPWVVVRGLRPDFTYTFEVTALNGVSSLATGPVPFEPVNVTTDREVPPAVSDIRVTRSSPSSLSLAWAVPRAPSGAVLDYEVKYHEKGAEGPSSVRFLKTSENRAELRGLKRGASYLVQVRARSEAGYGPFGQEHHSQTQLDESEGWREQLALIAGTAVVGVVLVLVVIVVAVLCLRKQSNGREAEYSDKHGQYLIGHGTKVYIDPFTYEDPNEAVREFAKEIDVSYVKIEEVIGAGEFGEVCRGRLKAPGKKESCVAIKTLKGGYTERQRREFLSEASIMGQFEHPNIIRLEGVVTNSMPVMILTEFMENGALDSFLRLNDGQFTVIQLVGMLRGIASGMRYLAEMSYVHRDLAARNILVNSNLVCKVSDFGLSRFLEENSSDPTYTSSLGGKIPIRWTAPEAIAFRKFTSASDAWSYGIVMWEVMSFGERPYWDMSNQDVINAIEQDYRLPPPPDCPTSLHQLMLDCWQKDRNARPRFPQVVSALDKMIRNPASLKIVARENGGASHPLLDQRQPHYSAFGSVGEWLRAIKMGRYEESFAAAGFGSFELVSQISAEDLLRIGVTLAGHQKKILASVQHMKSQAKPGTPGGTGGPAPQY

[10] = molecular target: T4, Ephrin type-B receptor 4 (Homo sapiens); details: at 10 µM
[11] = molecular target: Receptor tyrosine-protein kinase erbB-4 (Homo sapiens) (UniProt Q15303); details: at 1 µM
[12] = molecular target: Receptor tyrosine-protein kinase erbB-4 (Homo sapiens) (UniProt Q15303); details: at 10 µM

Sequence of Ephrin type-A receptor 5 (Homo sapiens) (P54756 whole entry): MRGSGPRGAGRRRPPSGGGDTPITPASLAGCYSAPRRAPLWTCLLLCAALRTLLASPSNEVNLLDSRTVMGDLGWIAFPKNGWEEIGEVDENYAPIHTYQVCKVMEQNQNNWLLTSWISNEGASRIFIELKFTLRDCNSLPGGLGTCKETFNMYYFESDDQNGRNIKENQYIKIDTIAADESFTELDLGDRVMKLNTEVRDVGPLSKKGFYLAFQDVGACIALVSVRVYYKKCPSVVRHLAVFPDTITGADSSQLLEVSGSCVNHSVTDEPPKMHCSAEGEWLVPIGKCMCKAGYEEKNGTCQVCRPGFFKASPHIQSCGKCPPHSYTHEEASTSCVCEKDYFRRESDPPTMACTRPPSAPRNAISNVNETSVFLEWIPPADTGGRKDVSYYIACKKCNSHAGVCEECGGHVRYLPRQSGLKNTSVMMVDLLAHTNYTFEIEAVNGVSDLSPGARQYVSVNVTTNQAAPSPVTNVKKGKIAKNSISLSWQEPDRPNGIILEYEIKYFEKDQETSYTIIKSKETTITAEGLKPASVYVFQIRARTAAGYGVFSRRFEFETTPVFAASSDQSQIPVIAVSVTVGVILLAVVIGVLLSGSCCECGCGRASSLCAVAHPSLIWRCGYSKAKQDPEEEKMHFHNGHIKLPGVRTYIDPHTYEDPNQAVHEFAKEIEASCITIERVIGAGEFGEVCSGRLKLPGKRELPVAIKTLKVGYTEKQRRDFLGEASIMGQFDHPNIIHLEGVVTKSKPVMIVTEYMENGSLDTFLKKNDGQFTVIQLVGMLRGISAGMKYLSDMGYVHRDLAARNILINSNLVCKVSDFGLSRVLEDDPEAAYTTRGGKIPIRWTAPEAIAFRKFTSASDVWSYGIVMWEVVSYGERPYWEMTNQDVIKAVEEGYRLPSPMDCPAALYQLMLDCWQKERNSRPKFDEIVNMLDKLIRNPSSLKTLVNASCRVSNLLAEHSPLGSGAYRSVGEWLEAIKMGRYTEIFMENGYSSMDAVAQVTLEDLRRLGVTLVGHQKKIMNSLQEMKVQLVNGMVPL
Sequence of Receptor tyrosine-protein kinase erbB-4 (Homo sapiens) (Q15303 whole entry): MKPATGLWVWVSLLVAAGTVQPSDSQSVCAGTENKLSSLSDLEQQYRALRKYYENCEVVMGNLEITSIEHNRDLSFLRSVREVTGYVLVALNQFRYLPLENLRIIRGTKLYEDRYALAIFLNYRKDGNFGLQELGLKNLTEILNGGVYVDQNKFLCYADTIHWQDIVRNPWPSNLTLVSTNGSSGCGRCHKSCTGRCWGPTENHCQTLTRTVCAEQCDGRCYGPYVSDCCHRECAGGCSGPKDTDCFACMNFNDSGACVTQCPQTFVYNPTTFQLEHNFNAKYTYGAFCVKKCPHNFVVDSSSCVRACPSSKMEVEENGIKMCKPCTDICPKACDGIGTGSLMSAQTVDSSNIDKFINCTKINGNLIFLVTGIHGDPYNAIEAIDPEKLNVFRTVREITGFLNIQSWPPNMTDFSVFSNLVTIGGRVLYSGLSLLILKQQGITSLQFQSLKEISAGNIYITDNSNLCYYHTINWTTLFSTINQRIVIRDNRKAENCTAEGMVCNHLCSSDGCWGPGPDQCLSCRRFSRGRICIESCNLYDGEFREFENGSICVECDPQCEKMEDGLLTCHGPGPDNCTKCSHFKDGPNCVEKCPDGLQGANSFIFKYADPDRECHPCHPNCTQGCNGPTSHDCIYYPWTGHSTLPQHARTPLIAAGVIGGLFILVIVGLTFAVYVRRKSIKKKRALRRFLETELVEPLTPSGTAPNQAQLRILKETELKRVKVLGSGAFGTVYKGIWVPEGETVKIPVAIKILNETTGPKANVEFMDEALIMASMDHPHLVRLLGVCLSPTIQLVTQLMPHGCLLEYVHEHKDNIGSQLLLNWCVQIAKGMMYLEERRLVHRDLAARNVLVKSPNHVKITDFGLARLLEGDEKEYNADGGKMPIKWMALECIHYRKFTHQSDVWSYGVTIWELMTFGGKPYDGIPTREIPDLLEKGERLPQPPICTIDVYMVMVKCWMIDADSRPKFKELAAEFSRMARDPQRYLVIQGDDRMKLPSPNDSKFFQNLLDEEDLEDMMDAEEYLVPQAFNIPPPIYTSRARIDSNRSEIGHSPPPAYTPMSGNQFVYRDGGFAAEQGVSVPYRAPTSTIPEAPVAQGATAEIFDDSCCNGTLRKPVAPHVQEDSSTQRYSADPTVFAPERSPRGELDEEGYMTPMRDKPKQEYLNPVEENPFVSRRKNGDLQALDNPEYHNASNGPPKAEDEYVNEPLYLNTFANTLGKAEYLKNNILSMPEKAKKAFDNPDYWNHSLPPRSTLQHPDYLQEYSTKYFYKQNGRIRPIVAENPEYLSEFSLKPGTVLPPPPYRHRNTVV
Sequence of Focal adhesion kinase 1 (Homo sapiens) (Q05397 2-1052 limits assumed): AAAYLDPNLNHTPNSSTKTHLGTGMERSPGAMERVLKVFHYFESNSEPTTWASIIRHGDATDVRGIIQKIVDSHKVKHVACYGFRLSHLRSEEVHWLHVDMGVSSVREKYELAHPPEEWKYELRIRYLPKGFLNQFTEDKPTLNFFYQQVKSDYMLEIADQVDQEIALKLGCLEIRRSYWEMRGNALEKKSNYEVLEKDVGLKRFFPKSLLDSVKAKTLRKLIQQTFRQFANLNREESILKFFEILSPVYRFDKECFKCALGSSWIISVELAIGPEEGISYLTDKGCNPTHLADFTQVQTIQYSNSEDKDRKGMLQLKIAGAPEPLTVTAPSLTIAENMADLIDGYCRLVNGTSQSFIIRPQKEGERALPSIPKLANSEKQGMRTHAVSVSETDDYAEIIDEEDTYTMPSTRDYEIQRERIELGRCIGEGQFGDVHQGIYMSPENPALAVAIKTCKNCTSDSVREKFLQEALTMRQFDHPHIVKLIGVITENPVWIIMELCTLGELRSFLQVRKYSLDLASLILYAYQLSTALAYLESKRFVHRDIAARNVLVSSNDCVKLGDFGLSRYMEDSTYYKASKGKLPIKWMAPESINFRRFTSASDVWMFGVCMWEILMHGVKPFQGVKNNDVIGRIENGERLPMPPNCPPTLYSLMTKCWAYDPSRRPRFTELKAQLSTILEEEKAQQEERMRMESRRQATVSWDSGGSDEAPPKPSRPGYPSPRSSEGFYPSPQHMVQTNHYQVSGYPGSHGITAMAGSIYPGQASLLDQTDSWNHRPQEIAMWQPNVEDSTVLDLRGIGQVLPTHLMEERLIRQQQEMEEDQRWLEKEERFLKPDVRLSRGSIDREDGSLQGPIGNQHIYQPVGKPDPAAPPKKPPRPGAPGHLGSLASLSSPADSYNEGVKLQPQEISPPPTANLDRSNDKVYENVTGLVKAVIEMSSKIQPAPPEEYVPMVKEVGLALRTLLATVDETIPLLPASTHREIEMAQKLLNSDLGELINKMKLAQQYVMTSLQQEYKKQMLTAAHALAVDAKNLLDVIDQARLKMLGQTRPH

Row | SMILES | residual activity [1] [%] | residual activity [2] [%] | residual activity [3] [%] | residual activity [4] | residual activity [5] [%] | residual activity [6] [%] | residual activity [7] [%] | residual activity [8] [%] | residual activity [9] [%] | residual activity [10] [%] | residual activity [11] [%] | residual activity [12] [%]
1 | Oc1cccc(-c2nc(N3CCOCC3)c3oc4ncccc4c3n2)c1 | 98 | 124 | 95 | 116% (inactive) | 123 | 144 |  |  |  |  |  | 
2 | O=C1NC(=O)C(c2cn(CCCn3ccnc3)c3ccccc23)=C1Nc1ccccc1 | 125 | 109 |  | 114% (inactive) | 148 | 119 | 115 | 122 | 109 | 119 | 70 | 13
